The values below come from the supplement of paper PMC7556523.

Unmarked numbers belong to inactive results.

In assay [1] the test system is Sporothrix brasiliensis CBS 133006. Kind of assay: growth inhibition relative to untreated control; higher = more growth inhibition (more antifungal activity), active = 80 or more; extreme values may be limits of the assay. To be noted: 1 µM; 48 h. In short, it runs like this: (§1)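 Library compounds at a final 1 μM were incubated with yeast-form cells of the reference isolates (1 x 10^5 CFU/ml) for 48 h at 35°C in 5% CO2. Growth was judged by inverted light microscopy and measured spectrophotometrically in quadruplicate runs. Values give percent growth inhibition relative to untreated cells.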

In assay [2] the test system is Sporothrix schenckii ATCC 32286. Described as above. To be noted: 1 µM; 48 h. Put shortly:
as §1

Take `Cc1ccc(NC(=O)c2nc[nH]c2C(=O)Nc2nc3ccccc3[nH]2)c(C)c1`: the growth inhibition is 17.8% in assay [1] and 1.25% in assay [2].
For `Cc1nn2c(=O)c3c([nH]c2c1-c1ccc(Cl)cc1)CCCC3` the same measures were 12.8% and 15.8%.
For `Cc1ccc(C(=O)Nc2ccc(S(=O)(=O)O)c3cc(S(=O)(=O)O)cc(S(=O)(=O)O)c23)cc1NC(=O)c1cccc(NC(=O)Nc2cccc(C(=O)Nc3cc(C(=O)Nc4ccc(S(=O)(=O)O)c5cc(S(=O)(=O)O)cc(S(=O)(=O)O)c45)ccc3C)c2)c1` the same measures were 28% and 19%.
In the same order, the values of `CC(c1cc(Cl)cc(Cl)c1)N(C)c1ncc2c(N)nc(N)nc2n1` (configuration not stated) are 11.2% and 16.5%.
Regarding `N=C(N)Nc1ccc(-c2ccc(-c3ccc(NC(=N)N)cc3Cl)o2)c(Cl)c1`, the growth inhibition was 19.8% in assay [1] and 0% in assay [2].
In the same order, the values of `O=C(CN1CCOCC1)Nc1ccc2ncnc(Nc3ccc(OCc4cccc(F)c4)c(Cl)c3)c2c1` are 8.25% and 15.8%.
For the molecule `Cc1ccc(NC(=O)CC2COc3ccccc3O2)cc1Cl` (configuration not stated), the growth inhibition is 10% in assay [1] and 0% in assay [2].
For `Cc1nc2ccccn2c1C(=O)NCc1ccc(Cl)cc1` the same measures were 14% and 16%.
On to `CNc1cc(C)nc(C2CN(C(=O)c3n[nH]c4ccccc34)CCO2)c1` (configuration not stated), for which the results for the growth inhibition in assay [1] and in assay [2] were 5.75% and 4.5%, respectively.
For `COc1ccc2nc(C)cc(OCC(=O)Nc3ccccc3OC)c2c1` the same measures were 6% and 0.75%.
In the same order, the values of `Cc1cccc(Cn2ccc(NC(=O)c3ccc4c(c3)OCO4)n2)c1` are 7.5% and 7.25%.
In the same order, the values of `CC(C)(C)n1nc(Cc2cccc3ccccc23)c2c(N)ncnc21` are 11% and 0%.
Take `O=C(Nc1ccccc1-c1nc2c(C(=O)O)cccc2o1)c1ccccc1`: the values for the growth inhibition in assay [1] and in assay [2] were 1% and 0%, respectively.
In the same order, the values of `O=C(Nc1nnc(-c2ccc(Cl)cc2)o1)c1cccc(C(F)(F)F)c1` are 100% (active) and 85.5% (active).
For `Cn1c(=O)c2c(S(C)(=O)=O)snc2n(C)c1=O` the same measures were 9% and 13.2%.
For `COc1nc2ccc(Br)cc2cc1[C@@H](c1ccccc1)[C@@](O)(CCN(C)C)c1cccc2ccccc12` the same measures were 21.5% and 17.8%.
For `CC(C)=CCC/C(C)=C/CNCCNC1C2CC3CC(C2)CC1C3` (configuration not stated), the growth inhibition was 44.2% in assay [1] and 22.2% in assay [2].
In the same order, the values of `N#Cc1nc(-c2ccccc2)oc1S(=O)(=O)c1ccc(Cl)cc1` are 48.8% and 6.25%.
For `CCc1ccc(C(NCc2nc(N)nc(N(C)C)n2)C(C)C)cc1` (configuration not stated) the same measures were 0% and 8.75%.
In the same order, the values of `COC(=O)c1c(NC(=O)c2cc3ccccc3oc2=O)sc2c1CCN(Cc1ccccc1)C2` are 8.75% and 15%.
`CC(=O)Nc1ccc(-c2noc(CC3CCCN(Cc4cccc(F)c4C)C3)n2)cc1` (configuration not stated): the growth inhibition is 10.2% in assay [1] and 0.5% in assay [2].
Take `O=C(NCCc1c[nH]c2ccccc12)c1cc2ccccc2oc1=O`: the growth inhibition in assay [1] was 17.8%; in assay [2], 4.5%.
In the same order, the values of `Cc1cc(NC(=O)c2ccc(Oc3ccc(Cl)cc3O)o2)no1` are 18.8% and 2.75%.
For `CS(=O)(=O)c1ccc(C(=O)N(CC2CCCO2)c2nc3ccccc3s2)cc1[N+](=O)[O-]` (configuration not stated) the same measures were 27.2% and 19%.
With `c1ccc(-c2cc(N3CCCCC3)c3ccccc3n2)nc1`, the growth inhibition in assay [1] was 35.2%; in assay [2] it was 14.8%.
In the same order, the values of `COc1cccc(-n2nnnc2S(C)(=O)=O)c1` are 0% and 22.8%.
In the same order, the values of `Cc1cc(Nc2ccncc2)n2nc(C)c(-c3ccccc3Cl)c2n1` are 5% and 4.75%.
For `NCC(c1cccs1)S(=O)(=O)c1ccccc1` (configuration not stated) the same measures were 24.2% and 0%.
For `COc1ccc(C2(C(=O)Nc3ccc(Br)cc3)CCCC2)cc1`, the figures for the growth inhibition in assay [1] and in assay [2] were 59.8% and 13%, respectively.
For `O=C(NCCN1CCCC1)c1cc(NCCCCN2CCC(F)(F)CC2)nc2ccc(Cl)cc12` the same measures were 2.75% and 8.5%.
In the case of `C[C@@H]1[C@H](O)[C@@H](C)/C=C/C=C/C=C/C=C/C=C/C=C/C=C/[C@H](O[C@@H]2O[C@H](C)[C@@H](O)[C@H](N)[C@@H]2O)C[C@@H]2O[C@](O)(C[C@@H](O)C[C@@H](O)[C@H](O)CC[C@@H](O)C[C@@H](O)CC(=O)O[C@H]1C)C[C@H](O)[C@H]2C(=O)O`, the growth inhibition is 24% in assay [1] and 16% in assay [2].
In the same order, the values of `O=C(C1CCN(c2nnc(-n3cccc3)s2)CC1)N1CCC(Cc2ccccc2)CC1` are 7.5% and 0.5%.
For `COc1ccc(-c2cnc3ccc(N4CCCC4)nn23)cc1OC` the same measures were 21% and 0%.
For `COC(=O)C1=C(C)NC(C)=C(C(=O)OC(C)C)C1c1cccc2nonc12` (configuration not stated) the same measures were 10.8% and 11%.
Regarding `COC(=O)c1cccc2oc(-c3cccc(OC)c3NC(=O)c3cc(-c4ccccc4)on3)nc12`, the growth inhibition is 7.5% in assay [1] and 0% in assay [2].
In the same order, the values of `CS(=O)(=O)N1CCC(Cn2nc(Cc3cccc4ccccc34)c3c(N)ncnc32)CC1` are 11.2% and 22%.
In the same order, the values of `C[C@H](C(N)=O)N1CCCC[C@H]1c1ccc(OCc2cccc(F)c2)cc1` are 6.5% and 10%.
Consider `Cc1nn2c(O)c3c(nc2c1-c1ccc(F)cc1)CCCC3`, for which the growth inhibition is 7% in assay [1] and 6.5% in assay [2].
For `O=C(NCc1ccco1)N1CCN(Cc2ccc(Cl)s2)CC1` the same measures were 0% and 0.25%.
For `NS(=O)(=O)c1cccc(-c2ccc3ncc(N4CCOCC4)nc3c2)c1` the same measures were 17% and 0%.
In the same order, the values of `FC(F)(F)c1nnc2ccc(Cl)nn12` are 9.25% and 14%.
`CS(=O)(=O)N1CCC(CCn2nc(Cc3cccc4ccccc34)c3c(N)ncnc32)CC1`: the growth inhibition in assay [1] was 5.5%; in assay [2] it was 14%.
For `CC(C)(C)c1cc(C(=O)Nc2cccnc2)cc(C(=O)Nc2cccnc2)c1` the same measures were 6% and 4%.
For `O=C1Nc2ccc(Br)cc2C12NCCc1c2[nH]c2ccccc12` (configuration not stated) the same measures were 18.8% and 4.75%.
In the same order, the values of `CNCCC(Oc1ccc(C(F)(F)F)cc1)c1ccccc1` (configuration not stated) are 7.75% and 2%.
On to `c1cc(C2=NCCN2)cc(-c2cc(-c3ccc(C4=NCCN4)cc3)no2)c1`, for which the growth inhibition is 5.5% in assay [1] and 0% in assay [2].
With `O=C(NCCN1CCCC1)c1cc(NCCN2CCOCC2)nc2ccc(Cl)cc12`, the growth inhibition in assay [1] is 4.5%; in assay [2] it was 0%.
For `Nc1ncnc2c1c(-c1cnc3ccccc3c1)nn2CC1CCNCC1` the same measures were 13.2% and 15.5%.
For `FC(F)(F)c1cnc(Sc2nnc(-c3ccncc3)o2)c(Cl)c1` the same measures were 3.5% and 0%.
In the same order, the values of `Cc1cc(C(=O)Nc2ccc(-c3ccccc3)cc2)no1` are 1.75% and 17%.
Regarding `Cc1ccc(-c2nc(CN(Cc3ccccn3)C(C)C)cs2)o1`, the growth inhibition in assay [1] is 24%; in assay [2], 1.75%.
With `c1cncc(NCc2ccc(-c3cc4ccncc4cc3OC3CCNCC3)s2)c1`, the figures for the growth inhibition in assay [1] and in assay [2] were 20.8% and 3%, respectively.
Turning to `Cc1ccc2c(c1C)NC(=O)C21NN=C(c2ccccc2)S1` (configuration not stated), the growth inhibition in assay [1] was 7.25%; in assay [2], 4.5%.
In the same order, the values of `Cn1ncc2c(N3CCOCC3)nc(NCCc3c[nH]c4ccccc34)nc21` are 8.25% and 0%.
In the same order, the values of `COc1cccc(-c2nc3c(N4CCCC4)cccc3n2CC2CCCN2)n1` (configuration not stated) are 0% and 9.5%.
In the same order, the values of `Cc1[nH]c2cc(F)cc(F)c2c(=O)c1-c1ccc(Oc2ccc(OC(F)(F)F)cc2)cc1` are 2.25% and 9.5%.
As for `CC1=Nc2ccc(Cl)cc2C(O)(c2ccc(C)cc2)N1CCN1CCCCC1` (configuration not stated), the growth inhibition in assay [1] is 12.2%; in assay [2] it was 1.25%.
Turning to `CC(=O)NC[C@H]1CN(c2ccc(N3CCSCC3)c(F)c2)C(=O)O1`, the growth inhibition in assay [1] was 5.5%; in assay [2], 0%.
In the same order, the values of `CC(=O)NCC1CN(c2ccc(-c3ccc(CNCc4cn[nH]n4)cc3)c(F)c2)C(=O)O1` (configuration not stated) are 15.5% and 0%.
In the same order, the values of `COc1cccc(-c2cc3c(Nc4cccnc4)nccc3[nH]2)c1` are 4% and 5%.
In the same order, the values of `Cc1nn(C(=O)Nc2cccc(C(F)(F)F)c2)c(C)c1Sc1ncccn1` are 28.2% and 15.2%.
For the molecule `O=C(Nc1ccc2c(c1)B(O)OC2)c1ccccc1C(F)(F)F`, the growth inhibition in assay [1] was 13.5%; in assay [2] it was 20.5%.
For `CCN(CC)S(=O)(=O)c1ccc(C(=O)Nc2cc(C)nn2-c2nc(C)c(C)c(=O)[nH]2)cc1` the same measures were 1.25% and 0%.
In the same order, the values of `Cc1cc(NC(=O)c2ccc(S(=O)(=O)N(Cc3ccccc3)C(C)C)cc2)no1` are 18.2% and 2.75%.
In the same order, the values of `COc1ccc(-c2nnc3ccc(-c4cccc(C(C)C)c4)cn23)cc1OC` are 17% and 16.8%.
Take `O=C(C1CCCCC1)N1CC(=O)N2CCc3ccccc3C2C1` (configuration not stated): the results for the growth inhibition in assay [1] and in assay [2] were 2.25% and 10.2%, respectively.
For `O=C(Nc1nc(-c2ccccn2)cs1)C1CC1c1ccccc1F` (configuration not stated) the same measures were 9.5% and 34.2%.
With `NC(=O)c1cc(-c2ccsc2)ccc1OCCOc1ccccc1`, the growth inhibition was 7.25% in assay [1] and 12.2% in assay [2].
For `Cc1cc(Nc2ccc(C(F)(F)F)cc2)n2ccnc2n1` the same measures were 12.2% and 1%.
Turning to `Nc1ncc(Br)cc1-c1nc2cc(Cl)cnc2[nH]1`, the growth inhibition was 12% in assay [1] and 19.2% in assay [2].
For `N=C(N)Nc1ccc(-c2ccc(-c3ccc(N=C(N)N)c(Cl)c3)o2)cc1Cl` the same measures were 1.75% and 0%.
